Laboratory results taken from PubChem BioAssay AID1159580 (chemical genetic matrix, 2015).
Several values for one entry are separate records, joined by “and”; a condition that tells them apart may be missing. Identical values can stand only once. Among all 5,500 compounds or so, about 2,000 (36%) were called active. About 18% were inconclusive and are not listed. No stated cut-off is given here; in the data, active means normalized growth mostly below about 0.91 (no sharp cut-off); inconclusive means no clear call, values can overlap the other calls; inactive means mostly above about 0.92. Some of the results follow.

Test: chemical genetic growth profiling, strain panel (AID 1159580);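 further: tested at 20 µM; growth read once vehicle control cultures reached saturation at 30 °C; 1 = growth at the plate median or of vehicle wells; lower values mean less growth of the strain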
Settings: S. cerevisiae deletion strains, growth OD

Measured: normalized growth

CCc1cc(C(N)=S)ccn1
inactive: locus YAL021C, strain ccr4, active compounds read low 1 | locus YAL026C, strain drs2, active compounds read low 1 | locus YAL030W, strain snc1, active compounds read low 0.994 | locus YBL061C, strain skt5, active compounds read low 1.01 | locus YBR009C, strain hhf1, active compounds read low 1 | locus YBR021W, strain FUR4, active compounds read low 1.06 | locus YBR023C, strain chs3, active compounds read low 1.02 | locus YBR171W, strain sec66, active compounds read low 1 | locus YBR229C, strain ROT2, active compounds read low 0.953 | locus YBR231C, strain swc5, active compounds read low 1.04 | locus YBR279W, strain paf1, active compounds read low 1 | locus YCL011C, strain gbp2, active compounds read low 1.01 | locus YCL016C, strain dcc1, active compounds read low 1 | locus YCL061C, strain MRC1, active compounds read low 1.01 | locus YCL069W, strain vba3, active compounds read low 0.991 | locus YCR088W, strain abp1, active compounds read low 1 | locus YDL005C, strain med2, active compounds read low 1 | locus YDL035C, strain GPR1, active compounds read low 1.01 | locus YDL040C, strain nat1, active compounds read low 0.998 | locus YDL074C, strain BRE1, active compounds read low 0.991 | locus YDL101C, strain DUN1, active compounds read low 0.981 | locus YDL134C, strain PPH21, active compounds read low 0.985 | locus YDL185W, strain tfp1, active compounds read low 0.976 | locus YDL192W, strain arf1, active compounds read low 0.981 | locus YDR001C, strain nth1, active compounds read low 1 | locus YDR069C, strain doa4, active compounds read low 0.978 | locus YDR101C, strain arx1, active compounds read low 0.93 | locus YDR137W, strain rgp1, active compounds read low 1.02 | locus YDR150W, strain NUM1, active compounds read low 0.983 | locus YDR159W, strain sac3, active compounds read low 0.953 | locus YDR162C, strain NBP2, active compounds read low 1 | locus YDR195W, strain ref2 0.979 | locus YDR297W, strain sur2, active compounds read low 1 | locus YDR318W, strain mcm21, active compounds read low 1 | locus YDR334W, strain swr1, active compounds read low 1.01 | locus YDR335W, strain msn5, active compounds read low 0.996 | locus YDR388W, active compounds read low 0.995 | locus YDR392W, strain spt3, active compounds read low 0.938 | locus YDR502C, strain sam2, active compounds read low 0.98 | locus YEL003W, strain gim4, active compounds read low 0.998 | locus YEL037C, strain rad23, active compounds read low 0.999 | locus YEL061C, strain CIN8 (second series), active compounds read low 0.994 | locus YEL061C, strain CIN8, active compounds read low 0.959 | locus YER015W, strain faa2, active compounds read low 1.01 | locus YER016W, strain bim1, active compounds read low 0.957 | locus YER110C, active compounds read low 0.98 | locus YER111C, strain swi4, active compounds read low 0.996 | locus YER155C, strain BEM2 (second series), active compounds read low 0.943 | locus YER155C, strain BEM2, active compounds read low 0.99 | locus YER167W, strain BCK2, active compounds read low 0.994 | locus YFR010W, strain ubp6, active compounds read low 1 | locus YGL078C, strain dbp3, active compounds read low 0.986 | locus YGL086W, strain mad1, active compounds read low 0.964 | locus YGL167C, strain pmr1, active compounds read low 1 | locus YGL173C, strain kem1, active compounds read low 0.995 | locus YGL227W, strain vid30, active compounds read low 1.01 | locus YGL240W, strain doc1, active compounds read low 0.978 | locus YGL248W, strain PDE1, active compounds read low 0.989 | locus YGL253W, strain hxk2, active compounds read low 1.01 | locus YGR135W, strain pre9, active compounds read low 1.05 | locus YGR252W, strain gcn5, active compounds read low 1.14 | locus YHR013C, strain ard1, active compounds read low 1.05 | locus YHR027C, strain rpn1, active compounds read low 1.01 | locus YHR030C, strain SLT2, active compounds read low 0.997 and 1.11 | locus YHR079C, strain IRE1 (second series), active compounds read low 0.993 | locus YHR079C, strain IRE1, active compounds read low 1.08 | locus YHR094C, strain hxt1, active compounds read low 0.987 | locus YHR129C, strain ARP1, active compounds read low 0.991 | locus YHR142W, strain chs7, active compounds read low 1.02 | locus YHR200W, strain rpn10, active compounds read low 0.98 | locus YIL066C, strain RNR3, active compounds read low 0.965 | locus YIL073C, strain SPO22, active compounds read low 1.08 | locus YIL125W, strain kgd1, active compounds read low 0.981 | locus YIR030C, strain dcg1, active compounds read low 0.99 | locus YJL092W, strain hpr5, active compounds read low 1.01 | locus YJL095W, strain BCK1 (second series), active compounds read low 1 | locus YJL095W, strain BCK1, active compounds read low 0.964 and 1.07 | locus YJL115W, strain asf1, active compounds read low 1.01 | locus YJL129C, strain trk1, active compounds read low 1.03 | locus YJL134W, strain LCB3, active compounds read low 0.991 | locus YJL154C, strain vps35, active compounds read low 0.995 | locus YJL164C, strain tpk1, active compounds read low 1.02 | locus YJL166W, strain qcr8, active compounds read low 1.04 | locus YJL168C, strain set2, active compounds read low 0.991 | locus YJL187C, strain SWE1 (second series), active compounds read low 0.941 | locus YJL187C, strain SWE1, active compounds read low 1.01 | locus YJR043C, strain POL32, active compounds read low 0.983
